# p53null 32C tox: qHTS Screen for Compounds that Selectively Target Cancer Cells with p53 Mutations: Cytotoxicity of p53 Null Cells at the Permissive Temperature; Potency, µM (titrated, usually from 46.1 µM), hits mostly cytotoxic; 55,000 tested, 0.62% active; H1299-neo p53 null cells, ATP luminescence, 24 h, 32C; AID 903, 2007; also: nearly all actives have a fitted effect of over 55% in size
#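 ATP-content luminescence in p53-null H1299-neo cells after 24 h compound exposure (up to 46 uM) at 32C permissive temperature; 0% and 100% killing set by DMSO and 100 uM tamoxifen; Hill-equation AC50.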
# PMP22 txn: Cell-based coincidence reporter assay to measure PMP22 gene transcription in S16 Pmp22-F2sN cells - Primary screen. S16 Pmp22-F2sN Schwann cells, FLuc/NLuc coincidence luminescence, 24 h. Potency, µM (series often up to 57.5 µM), hits mostly inhibitors. 43,000 tested, 2% active. AID 1508649, 2021; active = clear falling dose curves in both reporters; inconclusive = both reporters move, but less clearly or upward; inactive = either reporter flat; the % is the NLuc reporter signal
#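 Transcriptional readout in edited S16(c9) cells: two luciferases reported from the Pmp22 locus, measured in turn after 24 h compound incubation.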
# p53null 39C kill: qHTS Screen for Compounds that Selectively Target Cancer Cells with p53 Mutations: Cytotoxicity of p53 Null Cells at the Nonpermissive Temperature; H1299 p53-null (neo) cells, 39C, ATPlite viability, 24 h; Potency, µM (highest dose often 46.1 µM), hits mostly cytotoxic; 55,000 tested, 0.97% active; AID 904, 2007; also: nearly all actives have a fitted effect of over 50% in size
#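 Following overnight plating at 37C (600 cells/well), H1299-neo or H1299-p53A138V cells are dosed up to 46 uM. Incubation lasts 24 hr at 39C before ATP detection.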
# S16 F2sN tox: Cell viability qHTS assay in S16 Pmp22-F2sN cells; S16 Pmp22-F2sN Schwann cells viability, CellTiter-Glo, 24 h; Potency, µM (doses to about 57.5 µM), usual class: cytotoxic; 43,000 tested, 0.48% active; AID 1508642, 2021; also: nearly all actives have a fitted effect of over 65% in size
#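 Viability was measured by CellTiter-Glo luminescence (15 min, room temperature). This followed 24 h at 37 °C of compound exposure (23 nL pin transfer) in S16 Pmp22-F2sN Schwann cells, 500-1,000 per well.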
# mTORC1 inh: Acumen qHTS Assay for Inhibitors of the mTORC1 Signaling Pathway in MEF (Tsc2-/-, p53-/-) Cells: Sytravon. 44,000 tested, 0.78% active. Tsc2-/- p53-/- MEF, phospho-rpS6 immunofluorescence/PI, 24 h. Potency, µM (highest dose often 38.3 µM), most hits filed as inhibitors; also: nearly all actives have a fitted effect of over 50% in size
#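 Tsc2-/-, p53-/- mouse embryonic fibroblasts (empty-vector line) exposed to compound 24 hrs at 37 C, fixed, immunostained for phospho-rpS6 and counterstained with propidium iodide. Acumen laser scanning gives % positive cells from Alexa 488/PI ratio, thresholded using 7.5 nM rapamycin; PI count gives viability.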
# NLuc sat counter: Biochemical NLuc saturation counterscreen for small molecule modulators of PMP22 gene expression - Nano-Glo assay. shares compounds with PMP22 txn. Secreted NLuc enzyme (filtered S16 cell medium), Nano-Glo luminescence. Potency, µM (titrated, usually from 57.5 µM), actives largely listed as inhibitors. 690 tested, 4% active. AID 1508638, 2021
# NLuc Km counter: Biochemical coelenterazine-based NLuc counterscreen for small molecule modulators of PMP22 gene expression - Km assay | Potency, µM (series often up to 57.5 µM), hits mostly inhibitors | secreted NLuc enzyme, coelenterazine luminescence, Km conditions | AID 1508639, 2021 | shares compounds with PMP22 txn | 690 tested, 5% active
# FLuc ctr PMP22: Biochemical FLuc counterscreen for small molecule modulators of PMP22 gene expression; shares compounds with PMP22 txn; purified P. pyralis FLuc, luminescence, 10 min; Potency, µM (top dose mostly 57.5 µM), most hits filed as inhibitors; 690 tested, under 10 active; AID 1508640, 2021
# Target sequence (P08659 whole entry, looked up): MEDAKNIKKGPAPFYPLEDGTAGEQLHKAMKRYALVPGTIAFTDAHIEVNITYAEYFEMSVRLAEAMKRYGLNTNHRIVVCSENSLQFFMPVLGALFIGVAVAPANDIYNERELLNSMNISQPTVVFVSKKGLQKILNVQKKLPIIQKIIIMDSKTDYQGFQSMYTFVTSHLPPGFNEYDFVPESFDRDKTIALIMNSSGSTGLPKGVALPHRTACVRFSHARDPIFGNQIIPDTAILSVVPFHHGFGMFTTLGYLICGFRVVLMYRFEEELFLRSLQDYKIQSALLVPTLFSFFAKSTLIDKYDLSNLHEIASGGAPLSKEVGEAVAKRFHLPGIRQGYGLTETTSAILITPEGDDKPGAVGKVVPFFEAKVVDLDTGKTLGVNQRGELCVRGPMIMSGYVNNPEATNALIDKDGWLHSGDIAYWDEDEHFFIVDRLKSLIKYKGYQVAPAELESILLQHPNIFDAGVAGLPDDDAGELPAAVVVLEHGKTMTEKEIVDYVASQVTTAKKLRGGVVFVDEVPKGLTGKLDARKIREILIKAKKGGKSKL
# S16 viab conf: Cell viability qHTS assay in S16 Pmp22-F2sN cells - Confirmatory screen; shares compounds with PMP22 txn; AID 1508641, 2021; Potency, µM (titrated, usually from 57.5 µM), actives largely listed as cytotoxic; 690 tested, 7% active; S16 Schwann cells viability, CellTiter-Glo ATP luminescence, 24 h
# PMP22 txn conf: Cell-based coincidence reporter assay to measure PMP22 gene transcription in S16 Pmp22-F2sN cells - Confirmatory screen | shares compounds with PMP22 txn | S16 Schwann cells Pmp22-F2sN, dual luciferase, 24 h | Potency, µM (titrated, usually from 57.5 µM), usual class: inhibitors | 690 tested, 22% active; active = clear falling dose curves in both reporters; inconclusive = both reporters move, but less clearly or upward; inactive = either reporter flat; the % is the FLuc reporter signal
# PMP22 HiBiT cnf: Cell-based HiBiT reporter assay to measure PMP22 protein expression in S16 Pmp22-HiBiT cells - Confirmatory screen | 95 tested, under 10 active | shares compounds with PMP22 txn | S16 Schwann cells Pmp22-HiBiT, luminescence, 48 h | AID 1508647, 2021 | Potency, µM (doses to about 27.9 µM), most hits filed as inhibitors
# Target sequence (P25094 whole entry, looked up): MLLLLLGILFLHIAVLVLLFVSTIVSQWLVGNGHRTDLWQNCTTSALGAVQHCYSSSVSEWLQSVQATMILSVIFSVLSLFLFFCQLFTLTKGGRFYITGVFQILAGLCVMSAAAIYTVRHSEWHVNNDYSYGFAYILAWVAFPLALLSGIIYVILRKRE
# A number is an active result; - = inactive; ? = inconclusive; . = not tested or not shown. This is a sample that favours compounds with a hit; in the whole collection about 3.2% have one here. Unless noted, calls follow the shape of the dose curve; as a rule, active = well fitted curve in the direction sought with a large enough effect; inconclusive = small, poorly fitted or top-dose-only effect, or another doubt; inactive = no such curve, though single readings can be large; an effect the other way counts as inactive or inconclusive.
SMILES,p53null 32C tox,PMP22 txn,p53null 39C kill,S16 F2sN tox,mTORC1 inh,NLuc sat counter,NLuc Km counter,FLuc ctr PMP22,S16 viab conf,PMP22 txn conf,others
Cc1ccc(NS(=O)(=O)c2cc(Br)cc3c2N(C(=O)C2CC2)CC3)cc1C,-,8.91µM,-,?,-,?,-,-,?,?,
Cc1c(C(=O)OCCOc2ccccc2)[nH]c2c1C(=O)CC(c1ccccc1)C2 (stereo unspecified),-,?,?,?,?,.,.,.,.,.,
COc1ccc(OC)c(-c2noc(N3CCN(c4cccc(C(F)(F)F)c4)CC3)n2)c1,-,?,-,-,-,.,.,.,.,.,
CCNc1c(NC(=O)c2cc(OCC)c(OCC)c(OCC)c2)c(=O)oc2ccccc12,-,-,-,-,-,.,.,.,.,.,
O=C(Nc1ccc(Br)c2cccnc12)c1cccc2ccccc12,-,16µM,-,-,-,-,-,-,-,?,
COc1ccccc1NC(=O)C1=C(C)Nc2nc(SCc3ccccc3C)nn2C1CC(C)C (stereo unspecified),-,?,-,-,-,.,.,.,.,.,
CCCSCCCNC(=O)c1cc2n(n1)CCCN(Cc1ccc(C)cc1)C2=O,-,-,?,-,-,.,.,.,.,.,
O=C(CSc1nc2ccsc2c(=O)n1-c1ccc(Br)cc1)NCc1ccc(Cl)cc1,-,12.4µM,-,-,?,-,-,-,-,?,
Cc1cccc(C)c1Nc1sc(C(=O)c2ccccc2)c(N)c1S(=O)(=O)c1ccccc1,-,6.7µM,-,-,-,-,-,-,-,?,
COc1ccc(NS(=O)(=O)c2ccc3c(c2)CC(C)N3C(=O)C2CCC2)cc1OC (stereo unspecified),-,3µM,-,-,-,-,?,-,-,?,
CCc1ccc(N2C(=O)CSC23C(=O)N(Cc2cccc(OC)c2)c2ccccc23)cc1 (stereo unspecified),-,12.6µM,-,?,-,-,-,-,-,-,
CCC(C)n1c(=N)c(C(=O)NC2CCCC2)cc2c(=O)n3ccccc3nc21 (stereo unspecified),-,9.46µM,-,-,-,-,-,-,?,-,
COC(=O)c1ccc(C(=O)OC)c(NC(=O)c2c(-c3ccccc3)c(-c3ccccc3)nn(C)c2=O)c1,-,?,-,-,-,.,.,.,.,.,
Cc1cccc(N2CCN(C(=O)C3CCCN(S(=O)(=O)c4ccc5c(c4)oc(=O)n5C)C3)CC2)c1C (stereo unspecified),-,11µM,-,-,-,-,-,-,-,?,PMP22 HiBiT cnf=?
CCN(C(=O)Cn1c(=O)n(Cc2ccc3c(c2)OCO3)c(=O)c2ccc(C(=O)NC3CCCCC3)cc21)c1cccc(C)c1,-,-,-,-,-,.,.,.,.,.,
COc1cc(OC)c(OC)cc1/C=C/c1nc2cc3ccccc3cc2c(=O)n1-c1ccc(F)cc1F,-,9.46µM,-,?,-,3.06µM,2.17µM,?,-,-,
O=C(NCc1ccccc1Cl)c1ccc(Nc2nc3ccccc3n3nnnc23)cc1,-,17.8µM,-,-,-,-,-,-,-,?,
Cc1ccc(-n2ncc3c(NCCc4ccccc4)ncnc32)cc1Cl,-,-,-,-,-,.,.,.,.,.,
CC1=C(C(=O)Nc2ccc(Cl)cc2)C(c2ccccc2)n2ncc(C(=O)Nc3ccccc3)c2N1 (stereo unspecified),-,?,-,?,?,.,.,.,.,.,
CC(=O)N1CCc2c(sc(NC(=O)CSc3ccccc3)c2-c2nc3ccccc3s2)C1,-,4µM,-,?,-,?,?,-,?,13µM,PMP22 HiBiT cnf=?
CCc1ccc(CNC(=O)Cn2nc(C)n3c(cc4cc(C)ccc43)c2=O)cc1,-,-,-,-,-,.,.,.,.,.,
Cc1cccc(C(=O)N(Cc2ccco2)Cc2ccccc2F)c1,-,-,-,-,-,.,.,.,.,.,
Cc1ccc(C(=O)NCC(=O)OCc2cc(=O)n3nc(C4CCCCC4)sc3n2)cc1,-,?,-,-,-,.,.,.,.,.,
CC(C)c1cnc2c(c1SCC(=O)Nc1ccccc1C(F)(F)F)c(=O)n(C)c(=O)n2C,-,?,-,-,-,.,.,.,.,.,
Cc1ccccc1NC(=O)Cn1c(=O)n(Cc2ccc3c(c2)OCO3)c(=O)c2ccc(C(=O)NC3CCCCC3)cc21,-,10.6µM,-,?,-,-,-,-,24.3µM,14.5µM,
CCCn1c(=NC(=O)c2cc3ccccc3o2)c(C(=O)OCC)cc2c(=O)n3ccccc3nc21,-,?,-,?,-,.,.,.,.,.,
O=C(CN1c2ccc(Br)cc2-c2ccccc2S1(=O)=O)N1CCCCC1,-,?,-,-,-,.,.,.,.,.,
Cc1cccc(-n2ncc3c(Nc4c(C)cc(C)cc4C)ncnc32)c1,-,-,-,-,?,.,.,.,.,.,
CCN(CC)c1cc(C)c2cc(NC(=O)/C=C/c3ccccc3Cl)ccc2n1,-,12µM,?,?,?,?,-,-,?,?,
